Only some compounds are listed: those with a hit (about 5.8% of all), similar ones and a draw of the others.
Gal4-VP16 FLuc – Gal4-VP16 reporter inhibition counter-screen | Drosophila S2 Gal4-VP16 UAS-luciferase, luminescence, 20 h | Potency, µM (series often up to 53.6 µM), for inactives: at the top dose activity, negative = inhibition, actives largely listed as inhibitors | 3.5% of 310,000 active | AID 2546;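 further: Gal4-VP16 expression switched on by copper sulfate through the metallothionein promoter; potency means the concentration at half of the fitted maximal effect; on the % scale 0 is the no-effect control and ±100 the full control effect; nearly all actives have a fitted effect of over 50% in size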
TRPV1 ag – activates the human vanilloid receptor TRPV1. TRPV1-expressing cells, Fluo-8 calcium influx, agonist mode. activation, % at 8.33 µM. 0.19% of 320,000 active; in the data active means activation above about 80%; inconclusive means between about 30% and that limit; further: 0% is about no effect
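TRPV1-expressing cells were cultured overnight at 35.5C and loaded with Fluo-8 calcium dye for 40 to 90 min at room temperature. After a 10 s baseline, compound was added and calcium influx was read kinetically for 3 min (ex 480/em 520 nm).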
uPA surface inh – inhibitors of cell surface uPA generation | cell surface uPA generation assay, qHTS | Potency, µM (top dose mostly 38.3 µM), inactives show top-dose activity change, negative = inhibition, actives largely listed as inhibitors | 0.31% of 330,000 active | AID 540303; active means well fitted inhibition curve with a large enough effect; inconclusive means small, poorly fitted or top-dose-only effect; inactive means no such curve, though single readings can be large or run the other way; tested in mouse RAW 264.7 cells; further: potency means the concentration at half of the fitted maximal effect; on the % scale 0 is the no-effect control and ±100 the full control effect; nearly all actives have a fitted effect of over 55% in size
TRPV1 PAM – human TRPV1 potentiation | TRPV1-expressing cells, Fluo-8 calcium influx, capsaicin EC20 potentiation | potentiation, % at 8.33 µM | Q8NER1 | AID 540277 | 0.02% of 320,000 active; in the data active means potentiation above about 80%; inconclusive means between about 30% and that limit; further: 0% is about no effect
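TRPV1-expressing cells were cultured overnight at 35.5C and loaded with Fluo-8 calcium dye for 40 to 90 min at room temperature. After a 10 s baseline, compound was added and calcium influx was read kinetically for 3 min (ex 480/em 520 nm).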
RORg inh – inhibitors of mouse ROR gamma transcriptional activity; P51450; Drosophila S2 Gal4-RORgamma UAS-luciferase reporter, 20 h; Potency, µM (titrated, usually from 53.6 µM), for the others: at the highest dose activity change, negative = inhibition, usual class: inhibitors; 5.4% of 310,000 active; AID 2551; further: potency means the concentration at half of the fitted maximal effect; on the % scale 0 is the no-effect control and ±100 the full control effect; nearly all actives have a fitted effect of over 60% in size
Target sequence (P51450 whole entry, looked up, the tested form may be a part): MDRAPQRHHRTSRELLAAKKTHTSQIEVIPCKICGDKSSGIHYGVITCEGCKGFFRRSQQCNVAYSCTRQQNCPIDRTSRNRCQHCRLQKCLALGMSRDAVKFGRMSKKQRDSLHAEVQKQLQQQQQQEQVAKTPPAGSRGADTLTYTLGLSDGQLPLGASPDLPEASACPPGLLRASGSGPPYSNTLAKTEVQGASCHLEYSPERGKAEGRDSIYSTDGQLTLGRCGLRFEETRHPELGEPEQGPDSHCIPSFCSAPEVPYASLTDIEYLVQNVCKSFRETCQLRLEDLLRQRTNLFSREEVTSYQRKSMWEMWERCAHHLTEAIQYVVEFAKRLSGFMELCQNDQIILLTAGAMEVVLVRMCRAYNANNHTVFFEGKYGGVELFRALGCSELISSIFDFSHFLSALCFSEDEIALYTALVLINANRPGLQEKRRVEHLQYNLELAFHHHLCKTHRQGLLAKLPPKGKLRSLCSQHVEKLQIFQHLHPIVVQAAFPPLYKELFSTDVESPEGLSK
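Read-out: Photinus luciferase luminescence; inhibitors lower reporter signal. Insect Schneider cells with Gal4-ROR gamma fusion under metallothionein promoter, UAS reporter; 700 uM final copper sulfate induction, 20 hr, ambient temperature.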
* = called active by the depositor; [ ] = another dose, or the depositor's remark. Unless noted, the call rests on the fitted dose curve; in most records, active means well fitted curve in the direction sought with a large enough effect; inconclusive means small, poorly fitted or top-dose-only effect, or another doubt; inactive means no such curve, though single readings can be large; an effect the other way counts as inactive or inconclusive.

For Cc1ccc(C2CC(=O)Oc3ccc(O)cc32)cc1 (configuration not stated) the results were Gal4-VP16 FLuc -1%[96.6 µM] and RORg inh 13%[96.6 µM].
Screening CC12CCC(O)CC1=CCC1C2CCC2(C)C1CCC21CCC(=O)O1 (configuration not stated) returned Gal4-VP16 FLuc -11%, TRPV1 ag inconclusive, uPA surface inh -1%, TRPV1 PAM -20 and RORg inh -7%.
Screening Cc1cc(C(=O)N/N=C/C(Cl)=C/c2ccccc2)c(C)o1 returned Gal4-VP16 FLuc 13µM*, TRPV1 ag 10, uPA surface inh 1%, TRPV1 PAM 7 and RORg inh -11%.
`COc1ccc(C2=NS(=O)(=O)N(C)C(C(=O)NCc3ccccn3)=C2)cc1OC` gave Gal4-VP16 FLuc -3%, TRPV1 ag 0, uPA surface inh 2%, TRPV1 PAM 0 and RORg inh -19%.
O=C(CN1CCN(S(=O)(=O)c2ccccc2F)CC1)NC1CCCC1 was read as Gal4-VP16 FLuc 19%, TRPV1 ag 2, uPA surface inh 2%, TRPV1 PAM -11 and RORg inh -1%.
`O=C(c1ccc([N+](=O)[O-])s1)N1CCN(c2ccccc2)CC1` gave Gal4-VP16 FLuc -18%, TRPV1 ag inconclusive, uPA surface inh inconclusive, TRPV1 PAM -13 and RORg inh 25µM*.
Screening N=c1oc2ccccc2cc1C(=O)NC1CCCCCC1 returned Gal4-VP16 FLuc inconclusive, TRPV1 ag 28, uPA surface inh -6%, TRPV1 PAM -13 and RORg inh inconclusive.
`N#CCCCC#Cc1ccc2c(c1)COc1c3ccccc3nn1-2` gave TRPV1 ag 2, uPA surface inh 10µM* and TRPV1 PAM 4.
Screening Cn1nnnc1Sc1ncnc2scc(-c3ccc(-c4ccccc4)cc3)c12 returned uPA surface inh 2µM*.
`Cc1cc(C(=O)N/N=C/c2cc(Br)cc(Br)c2OC(=O)c2cccc(F)c2)n[nH]1` gave Gal4-VP16 FLuc -27%, TRPV1 ag 0, uPA surface inh -7%, TRPV1 PAM -7 and RORg inh 3.5µM*.
For O=C(O)/C=C1\NC(=O)c2ccccc21 the results were Gal4-VP16 FLuc -6%, TRPV1 ag 1, uPA surface inh 4%, TRPV1 PAM -2 and RORg inh -16%.
Screening Cc1cccc(-c2ocnc2C(=O)Nc2ccccc2NC(=O)c2ccccn2)c1 returned Gal4-VP16 FLuc 8.9µM*, TRPV1 ag 3, uPA surface inh 0%, TRPV1 PAM 9 and RORg inh 0.56µM*.
Screening COc1cc(/C=N/NC(=S)Nc2cccc(Cl)c2C)ccc1OCC(=O)N1CC(C)OC(C)C1 (configuration not stated) returned Gal4-VP16 FLuc 2.5µM*, TRPV1 ag -4, uPA surface inh -10%, TRPV1 PAM 11 and RORg inh 1.6µM*.
`CN1CC2(C)OC(=O)C(Cl)=C2CC1c1ccccc1` (configuration not stated) gave Gal4-VP16 FLuc -4%, TRPV1 ag 2, uPA surface inh 2%, TRPV1 PAM 3 and RORg inh 24%.
C=CCn1c(-c2cc(OC)c(OC)c(OC)c2)n[nH]c1=S was read as Gal4-VP16 FLuc inconclusive, TRPV1 ag -1, TRPV1 PAM -8 and RORg inh inconclusive.
For CC(=O)c1ccc(NC(=O)CSc2nnc(C3CC3)n2C2CC2)cc1 the results were uPA surface inh 0%.
For CC1=NN(C(=O)c2ccco2)C(O)(c2ccccc2)C1 (configuration not stated) the results were Gal4-VP16 FLuc 6.3µM*, uPA surface inh 2% and RORg inh 1.8µM*.
Screening CCCn1c(-c2ccc(F)cc2)nc2c(NCCN(C(C)C)C(C)C)nc(C)nc21 returned Gal4-VP16 FLuc -6% and RORg inh -30%.
O=C(CNC(=S)NC(=O)c1ccc(Cl)cc1)c1ccccc1 was read as Gal4-VP16 FLuc 13µM*, TRPV1 ag -3, uPA surface inh -2%, TRPV1 PAM 7 and RORg inh 10µM*.
`Cc1c(CCC(=O)N2CCC(C(=O)O)CC2)c(=O)oc2cc3oc4c(c3cc12)CCCC4` gave Gal4-VP16 FLuc inconclusive, TRPV1 ag 1, uPA surface inh 6%, TRPV1 PAM 3 and RORg inh inconclusive.
Screening CCN(Cc1ccccc1)C(=O)COC(=O)c1cc(S(=O)(=O)Nc2ccccc2OC)ccc1O returned uPA surface inh -13%.
Screening CCSc1nc2sc3c(c2c(=O)n1CC)CCC3 returned Gal4-VP16 FLuc -3%, TRPV1 ag 10, uPA surface inh 7%, TRPV1 PAM -8 and RORg inh 64%.
CN(C)c1ncc(CN2CCC(C(=O)Nc3ccc(-n4cccn4)cc3)CC2)s1 was read as Gal4-VP16 FLuc -3%, TRPV1 ag 2, uPA surface inh -5%, TRPV1 PAM 1 and RORg inh -16%.
CC(=O)N1CCc2cc(S(=O)(=O)N3CCc4ccccc43)ccc21 was read as Gal4-VP16 FLuc 13µM*, TRPV1 ag -6, uPA surface inh -25%, TRPV1 PAM 4 and RORg inh inconclusive.
For CCOC(=O)N1CCN(C(=O)c2ccc(Cn3c(=S)[nH]c4ccc(Br)cc4c3=O)cc2)CC1 the results were Gal4-VP16 FLuc 14µM*, TRPV1 ag 4, uPA surface inh -1%, TRPV1 PAM 2 and RORg inh inconclusive.
c1ccc2[nH]c(NCc3ccc4c(c3)OCO4)nc2c1 was read as Gal4-VP16 FLuc -18%, TRPV1 ag 5, uPA surface inh -11%, TRPV1 PAM 2 and RORg inh -33%.
Screening CCc1ccc(NC(=O)C(C)Sc2ccc(S(=O)(=O)N3CCN(C)CC3)cn2)cc1 (configuration not stated) returned TRPV1 ag 6, uPA surface inh inconclusive and TRPV1 PAM -19.
`Cc1cc(C)nc(Nc2ncc(O)n2-c2ccc(C)c(Cl)c2)n1` gave Gal4-VP16 FLuc inconclusive, TRPV1 ag 6, uPA surface inh 2%, TRPV1 PAM -5 and RORg inh 11µM*.
C/C(=C\C[Si](C)(C)C)CC[C@H](O)C1=CCCCC1=O was read as Gal4-VP16 FLuc 2% and RORg inh 12%.
For CC(C)N(C(=O)COc1ccc(Br)cc1Cl)C(C)C the results were Gal4-VP16 FLuc 7%, TRPV1 ag 14, uPA surface inh 4%, TRPV1 PAM -19 and RORg inh -25%.
For COc1cc(-c2cc(O)c(-c3ccc4ccccc4n3)c(=O)[nH]2)cc(OC)c1OC the results were uPA surface inh -6%.
